Experimental findings from PubChem BioAssay (NCATS) are described below.

In assay [1] the target is Estrogen receptor (Homo sapiens) (UniProt P03372). In words: qHTS assay for small molecule antagonists of estrogen receptor alpha signaling (AID 588513; active means well fitted curve in the direction sought with a large enough effect in the signal ratio, with a control signal flat, not every such curve was filed as active; the % refers to the signal ratio; further: on the % scale 0 is the no-effect control and ±100 the full control effect). The procedure, abridged:
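Antagonist-mode qHTS in ER-alpha-UAS-bla HEK 293 cells: compound titration, 0.5nM estradiol for 18 h, CCF4 fluorescence, Hill-derived IC50.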
Background: Quantitative high-throughput screening tests each substance at several concentrations.

The target in assay [2] is Bile acid receptor (Homo sapiens) (UniProt Q96RI1). Kind of assay: qHTS assay for small molecule agonists of farnesoid X receptor signaling (AID 588527; calls by dose curve;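 further: series mostly up to about 77 µM; 0% = vehicle basal and 100% = reference agonist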). As to conditions: HEK293T FXR-UAS-bla, beta-lactamase ratio, 16 h; activation: stronger effect = higher value. The procedure, abridged:
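Read-out: beta-lactamase reporter fluorescence with CCF4 substrate in GeneBLAzer FXR-UAS-bla HEK293T cells, after 16 h compound exposure at 37 C. Response scaled between DMSO basal (0%) and chenodeoxycholic acid at 100 uM (100%).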

The target in assay [3] is Glucocorticoid receptor (Homo sapiens) (UniProt P04150). In words: qHTS assay for small molecule agonists of glucocorticoid receptor signaling (AID 588532; active means well fitted curve in the direction sought with a large enough effect in the signal ratio, with a control signal flat; the % refers to the signal ratio;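 further: 100% = dexamethasone at 0.1 µM and 0% = DMSO only wells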). Conditions: HeLa MMTV-bla, beta-lactamase ratio, agonist, 18 h; stronger effect = higher value; percent of dexamethasone control, DMSO zero. The procedure, abridged:
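Titration series, up to 92 uM, applied to GRE-bla HeLa cells for 18 h at 37 C. Detection by CCF4 FRET substrate after 2 h at RT.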

The target is the same in assay [4]. In words: qHTS assay for small molecule antagonists of glucocorticoid receptor signaling (AID 588533; active means well fitted inhibition curve with a large enough effect in the signal ratio, with a control signal flat, not every such curve was filed as active; the % refers to the signal ratio;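 further: cells stimulated with 2 nM dexamethasone as agonist; on the % scale 0 is the no-effect control and ±100 the full control effect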). The procedure, abridged: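 Antagonist-mode qHTS: compound titrations added to GRE-bla HeLa cells, then dexamethasone 2 nM final; 18 h, 37 C. CCF4 FRET fluorescence normalized to dexamethasone and DMSO; IC50 from Hill fit.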
The target of assay [5] is Peroxisome proliferator-activated receptor gamma (Homo sapiens) (UniProt P37231). In words: qHTS assay for small molecule agonists of peroxisome proliferator-activated receptor gamma signaling (AID 588536; active means well fitted curve in the direction sought with a large enough effect in the signal ratio, with a control signal flat, not every such curve was filed as active; the % refers to the signal ratio;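 further: 0% = DMSO basal wells and 100% = rosiglitazone at 2 µM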). The procedure, abridged: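 Test agents, titrated, stimulated HEK293 UAS-bla cells overnight (16 h, 37 C). Substrate CCF4 was then added for two hours at room temperature before fluorescence reading.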

Assay [6] shares this target. Kind of assay: qHTS assay for small molecule antagonists of peroxisome proliferator-activated receptor gamma signaling (AID 588537; active means well fitted inhibition curve with a large enough effect in the signal ratio, with a control signal flat, not every such curve was filed as active; the % refers to the signal ratio;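 further: reporter cells co-stimulated with 50 nM rosiglitazone agonist during compound treatment; % of control where 0% means no effect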). The procedure, abridged: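 PPAR-gamma-UAS-bla HEK293 cells (3000/well, 1% charcoal/dextran-stripped FBS) were preincubated 6-6.5 h at 37 C, given titrated compounds, then stimulated with 50 nM rosiglitazone for 16 h. Beta-lactamase activity was read with CCF4 dye; IC50 came from Hill fits.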

Assay [7] concerns the target Vitamin D3 receptor (Homo sapiens) (UniProt P11473). Kind of assay: qHTS assay for small molecule antagonists of vitamin D receptor signaling (AID 588541; calls by dose curve;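 further: receptor activated by calcitriol during compound treatment; series mostly up to about 77 µM; on the % scale 0 is the no-effect control and ±100 the full control effect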). The procedure, abridged: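 VDR-UAS-bla HEK293T cells (2000/well, 2% charcoal-stripped FBS) were treated with titrated compounds plus 1-alpha,25-dihydroxyvitamin D3 (50 nM or 3 nM final) for 16 h at 37 C. CCF4 beta-lactamase fluorescence was read; Hill fits gave IC50.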

Assay [8] can be described thus: qHTS assay for small molecule agonists of retinoid X receptor alpha signaling (AID 588544; calls by dose curve;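 on activation: 0% = DMSO basal wells and 100% = reference agonist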). Conditions: HEK293T RXRa-UAS-bla, beta-lactamase reporter, 18 h; 530 nm emission.
The target in assay [9] is Retinoic acid receptor RXR-alpha (Homo sapiens) (UniProt P19793). The assay is described as above.
The nature of assay [10]: qHTS assay for small molecule antagonists of retinoid X receptor alpha signaling (AID 588546; active means well fitted inhibition curve with a large enough effect in the signal ratio, with a control signal flat, not every such curve was filed as active; the % refers to the signal ratio;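 further: cells stimulated with 9-cis-retinoic acid as agonist; on the % scale 0 is the no-effect control and ±100 the full control effect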). Conditions: HEK293T RXRa-UAS-bla, beta-lactamase ratio, antagonist mode; measured here: W530 green channel, cytotoxicity proxy. The procedure, abridged: (§1)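 Beta-lactamase reporter inhibition, read as CCF4 fluorescence ratio (ex 405, em 460/530 nm) after 2 h at RT. HEK293T UAS-bla cells, 2500/well, were stimulated with 9-cis-RA at 500 or 100 nM final alongside test compound for 18 h at 37 C.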

For assay [11], the target named is Retinoic acid receptor RXR-alpha (Homo sapiens) (UniProt P19793). The description is as above. As to conditions: HEK293T RXRa-UAS-bla, beta-lactamase ratio, antagonist mode. The procedure, abridged:
as §1

A short description of assay [12]: qHTS assay for small molecule agonists of the antioxidant response element (ARE) signaling pathway (AID 651741; active means well fitted activation curve with a large enough effect in the signal ratio; the % refers to the signal ratio; further: potency means the concentration at half of the fitted maximal effect). The procedure, abridged: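 ARE-bla HepG2 cells (beta-lactamase reporter under ARE control) were plated at 2,000 cells/well, preincubated 5 h at 37 C/5% CO2, then treated with DMSO-dissolved compounds for 16 h at 37 C; LiveBLAzer B/G FRET substrate added, fluorescence read after 2 h at room temperature.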

Assay [13] in a line: qHTS assay for environmental chemicals that activate the Aryl hydrocarbon Receptor (AhR) signaling pathway (AID 651777). Further: potency means the concentration at half of the fitted maximal effect; nearly all actives have a fitted effect of over 15% in size. As to conditions: 1A2-DRE human hepatoma cells, luciferase, 24 h; activation: stronger effect = higher value. The procedure, abridged: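 Luminescence read-out: One-Glo added for 30 min at RT after 24 hr compound treatment (37 C, 5% CO2) of human hepatoma cells expressing a DRE/CYP1A2 promoter–luciferase reporter; increased signal indicates AhR activation.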

The target of assay [14] is Peroxisome proliferator-activated receptor alpha (Homo sapiens) (UniProt Q07869). In words: qHTS assay for small molecule agonists of the peroxisome proliferator-activated receptor alpha (PPARalpha) signaling pathway (AID 651778). Further: % of control where 0% means no effect. Conditions: PathHunter PPARalpha complementation, chemiluminescence, 6 h; stronger effect = higher value. The procedure, abridged: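 Cells plated at 2,000/well and held overnight at 37 C, 5% CO2, then compound added by pin tool for 6 hr; after PathHunter detection reagent and 60 min at room temperature, chemiluminescence from enzyme complementation was read.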

A short description of assay [15]: qHTS assay for small molecule agonists of the antioxidant response element (ARE) signaling pathway measured by Nrf2-dependant transcriptional activity - cell viability counter screen (AID 720653; active means well fitted curve in the direction sought with a large enough effect in the repeat runs; an effect the other way counts as inactive or inconclusive; further: on the % scale 0 is the no-effect control and ±100 the full control effect). Conditions: ARE-bla HepG2 viability, CellTiter-Glo ATP luminescence, 16 h; max response: stronger effect = lower value. The procedure, abridged: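 ARE-bla HepG2 cells (2,000/well) rested 5 hrs at 37C/5% CO2, then exposed to compounds in DMSO for 16 hrs. Viability was read in the same wells as intracellular ATP by luminescence, 30 min at room temperature after reagent addition.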

The nature of assay [16]: qHTS assay for cell viability of HEK293 cells (AID 743288). Further: on the % scale 0 is the no-effect control and ±100 the full control effect; nearly all actives have a fitted effect of over 50% in size. As to conditions: ATP luminescence (CellTiter-Glo), 18 h; max response: stronger effect = lower value. The procedure, abridged: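 Luminescent ATP quantitation served as the viability read-out. Cells (parental HEK293, 2,000/well) received compounds after at least 5 h at 37 C and were exposed for 18 h before a 30 min room-temperature reagent step.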

Assay [17] is described as follows: qHTS assay for cell viability of the p53RE-bla HCT-116 cell line (AID 743292). Further: on the % scale 0 is the no-effect control and ±100 the full control effect; nearly all actives have a fitted effect of over 55% in size. The essentials:
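Luminescent ATP quantitation (CellTiter-Glo) served as the viability read-out; reagent was added after 16 h compound exposure at 37 C and read after 30 min at room temperature. Cells: p53RE-bla HCT-116, 4,000 per well.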

Assay [18] concerns the target Rap guanine nucleotide exchange factor 4 (Homo sapiens) (UniProt Q8WZA2). In words: Confirmatory qHTS for agonist of cAMP-regulated guanine nucleotide exchange factor 4 (EPAC2) (AID 1645884).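 Further: nucleotide exchange releases bodipy-GDP from Rap1 and this lowers its fluorescence; on the % scale 0 is the no-effect control and ±100 the full control effect; nearly all actives have a fitted effect of over 65% in size.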
The target is the same in assay [19]. In words: Confirmatory qHTS for antagonist of cAMP-regulated guanine nucleotide exchange factor 4 (EPAC2) (AID 1645885). Further: on the % scale 0 is the no-effect control and ±100 the full control effect; nearly all actives have a fitted effect of over 25% in size.
Assay [20] can be described thus: Confirmatory screen GU Rhodamine qHTS for Zika virus inhibitors qHTS (AID 1347157).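 Further: plate controls were no-inhibitor wells for no effect and no-enzyme wells for full effect; nearly all actives have a fitted effect of over 70% in size.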 The essentials:
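Unlinked NS2B/NS3, 25 nM; Rhod110 peptide, 1.5 microM; compounds, up to 114 microM. Reaction run 15 min at RT in 10 mM Tris-HCl pH 8.0, 0.01% Tween 20; kinetic fluorescence change fitted with a 4-parameter Hill model.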

Records with an inconclusive call do not appear. Active and inactive are the calls of the source. Unless noted, the call rests on the fitted dose curve; in most records, active means well fitted curve in the direction sought with a large enough effect; inconclusive means small, poorly fitted or top-dose-only effect, or another doubt; inactive means no such curve, though single readings can be large; an effect the other way counts as inactive or inconclusive.

Glucocorticoid receptor (Homo sapiens), sequence (P04150 whole entry, looked up): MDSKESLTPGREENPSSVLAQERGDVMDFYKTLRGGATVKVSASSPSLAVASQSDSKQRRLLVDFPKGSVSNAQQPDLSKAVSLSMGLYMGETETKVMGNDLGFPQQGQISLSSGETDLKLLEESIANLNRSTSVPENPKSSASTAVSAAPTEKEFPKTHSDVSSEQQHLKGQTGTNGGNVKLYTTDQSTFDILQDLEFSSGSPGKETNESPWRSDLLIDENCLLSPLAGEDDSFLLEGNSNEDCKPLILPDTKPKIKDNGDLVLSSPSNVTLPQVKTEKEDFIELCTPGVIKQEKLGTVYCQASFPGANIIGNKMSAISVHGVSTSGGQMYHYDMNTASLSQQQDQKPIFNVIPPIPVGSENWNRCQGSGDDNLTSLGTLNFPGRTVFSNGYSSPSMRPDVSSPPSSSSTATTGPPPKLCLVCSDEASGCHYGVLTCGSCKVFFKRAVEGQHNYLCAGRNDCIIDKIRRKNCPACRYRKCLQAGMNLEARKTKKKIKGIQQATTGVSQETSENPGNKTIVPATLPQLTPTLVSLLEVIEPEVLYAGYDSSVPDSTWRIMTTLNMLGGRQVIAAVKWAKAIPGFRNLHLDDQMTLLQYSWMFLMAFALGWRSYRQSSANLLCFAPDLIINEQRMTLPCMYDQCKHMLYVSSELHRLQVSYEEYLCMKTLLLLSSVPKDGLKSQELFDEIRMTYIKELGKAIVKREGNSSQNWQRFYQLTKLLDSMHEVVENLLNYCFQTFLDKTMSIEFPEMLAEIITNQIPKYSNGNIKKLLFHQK
Rap guanine nucleotide exchange factor 4 (Homo sapiens), sequence (Q8WZA2 whole entry, looked up): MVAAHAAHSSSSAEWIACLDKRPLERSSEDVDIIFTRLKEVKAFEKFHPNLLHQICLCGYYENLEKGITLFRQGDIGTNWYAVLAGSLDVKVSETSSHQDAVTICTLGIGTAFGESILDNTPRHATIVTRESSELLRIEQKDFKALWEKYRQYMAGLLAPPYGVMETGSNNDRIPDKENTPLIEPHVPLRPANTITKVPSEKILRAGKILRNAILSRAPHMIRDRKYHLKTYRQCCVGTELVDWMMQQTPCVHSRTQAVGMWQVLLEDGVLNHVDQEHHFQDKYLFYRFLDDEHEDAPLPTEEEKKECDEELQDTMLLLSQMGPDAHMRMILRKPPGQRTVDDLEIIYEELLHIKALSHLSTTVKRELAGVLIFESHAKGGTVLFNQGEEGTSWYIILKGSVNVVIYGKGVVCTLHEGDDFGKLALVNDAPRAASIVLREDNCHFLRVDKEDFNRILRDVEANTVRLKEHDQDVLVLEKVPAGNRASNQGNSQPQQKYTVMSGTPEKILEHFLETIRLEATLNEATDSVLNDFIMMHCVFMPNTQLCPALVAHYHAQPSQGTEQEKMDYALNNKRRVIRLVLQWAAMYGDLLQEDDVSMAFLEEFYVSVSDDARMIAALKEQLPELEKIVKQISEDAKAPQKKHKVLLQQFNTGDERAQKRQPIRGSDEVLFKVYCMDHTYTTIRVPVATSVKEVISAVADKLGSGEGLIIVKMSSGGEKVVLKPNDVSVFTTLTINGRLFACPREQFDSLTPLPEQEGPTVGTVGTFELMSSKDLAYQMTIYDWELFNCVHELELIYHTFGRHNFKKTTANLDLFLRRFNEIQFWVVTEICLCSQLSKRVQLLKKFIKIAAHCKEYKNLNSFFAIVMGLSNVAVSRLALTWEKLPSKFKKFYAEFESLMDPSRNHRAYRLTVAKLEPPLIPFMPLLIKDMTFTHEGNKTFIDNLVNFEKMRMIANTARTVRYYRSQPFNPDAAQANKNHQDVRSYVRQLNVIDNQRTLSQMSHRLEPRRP
Peroxisome proliferator-activated receptor gamma (Homo sapiens), sequence (P37231 whole entry, looked up): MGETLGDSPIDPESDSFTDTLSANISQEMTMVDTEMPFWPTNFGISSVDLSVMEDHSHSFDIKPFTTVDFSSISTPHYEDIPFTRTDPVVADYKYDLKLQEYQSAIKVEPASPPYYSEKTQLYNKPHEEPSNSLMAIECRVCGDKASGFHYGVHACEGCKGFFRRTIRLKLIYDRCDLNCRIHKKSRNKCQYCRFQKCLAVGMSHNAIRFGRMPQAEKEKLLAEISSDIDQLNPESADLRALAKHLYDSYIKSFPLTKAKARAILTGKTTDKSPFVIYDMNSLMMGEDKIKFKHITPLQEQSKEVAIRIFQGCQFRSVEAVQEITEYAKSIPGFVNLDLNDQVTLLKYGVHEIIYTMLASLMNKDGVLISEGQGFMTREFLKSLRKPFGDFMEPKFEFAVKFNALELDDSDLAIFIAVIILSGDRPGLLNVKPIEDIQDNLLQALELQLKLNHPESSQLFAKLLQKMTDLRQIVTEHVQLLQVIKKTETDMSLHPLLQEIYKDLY
Retinoic acid receptor RXR-alpha (Homo sapiens), sequence (P19793 whole entry, looked up): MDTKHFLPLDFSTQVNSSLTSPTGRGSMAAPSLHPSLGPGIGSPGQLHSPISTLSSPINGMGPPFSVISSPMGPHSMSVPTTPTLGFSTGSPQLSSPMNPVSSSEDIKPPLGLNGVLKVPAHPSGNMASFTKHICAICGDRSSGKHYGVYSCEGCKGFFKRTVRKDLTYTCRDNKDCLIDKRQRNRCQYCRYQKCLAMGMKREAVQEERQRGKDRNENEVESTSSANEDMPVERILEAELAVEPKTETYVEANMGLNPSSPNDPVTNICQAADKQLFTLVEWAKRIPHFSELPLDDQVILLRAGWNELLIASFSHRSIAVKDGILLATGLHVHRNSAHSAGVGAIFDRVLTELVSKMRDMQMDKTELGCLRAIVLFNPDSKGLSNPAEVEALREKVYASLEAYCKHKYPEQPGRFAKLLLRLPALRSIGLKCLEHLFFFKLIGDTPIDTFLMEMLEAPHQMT
Bile acid receptor (Homo sapiens), sequence (Q96RI1 whole entry, looked up): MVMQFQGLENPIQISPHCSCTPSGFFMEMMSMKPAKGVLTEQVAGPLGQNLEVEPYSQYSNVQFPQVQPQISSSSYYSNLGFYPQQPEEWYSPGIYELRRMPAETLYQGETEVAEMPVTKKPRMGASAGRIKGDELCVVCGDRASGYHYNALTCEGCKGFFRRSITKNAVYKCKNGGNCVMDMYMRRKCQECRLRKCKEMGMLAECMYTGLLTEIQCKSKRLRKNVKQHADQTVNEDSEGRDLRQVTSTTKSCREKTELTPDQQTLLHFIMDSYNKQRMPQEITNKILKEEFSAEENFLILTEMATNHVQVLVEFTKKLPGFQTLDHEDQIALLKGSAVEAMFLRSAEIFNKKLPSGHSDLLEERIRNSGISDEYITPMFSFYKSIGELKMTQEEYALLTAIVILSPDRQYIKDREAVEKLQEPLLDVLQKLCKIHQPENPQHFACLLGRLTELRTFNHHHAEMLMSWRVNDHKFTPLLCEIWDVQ
Peroxisome proliferator-activated receptor alpha (Homo sapiens), sequence (Q07869 whole entry, looked up): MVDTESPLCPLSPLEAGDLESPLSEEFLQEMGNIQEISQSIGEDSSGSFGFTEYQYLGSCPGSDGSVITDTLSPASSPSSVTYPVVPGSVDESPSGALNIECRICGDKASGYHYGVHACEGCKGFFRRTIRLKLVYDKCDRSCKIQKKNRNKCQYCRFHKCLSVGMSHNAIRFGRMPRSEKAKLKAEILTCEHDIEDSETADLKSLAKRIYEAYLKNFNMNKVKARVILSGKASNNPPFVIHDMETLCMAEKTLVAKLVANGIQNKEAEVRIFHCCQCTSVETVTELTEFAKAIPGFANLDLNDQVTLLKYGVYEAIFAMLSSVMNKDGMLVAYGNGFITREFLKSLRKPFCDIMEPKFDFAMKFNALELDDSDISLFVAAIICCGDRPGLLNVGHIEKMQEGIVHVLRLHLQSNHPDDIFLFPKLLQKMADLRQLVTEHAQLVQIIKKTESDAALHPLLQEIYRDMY
Estrogen receptor (Homo sapiens), sequence (P03372 whole entry, looked up): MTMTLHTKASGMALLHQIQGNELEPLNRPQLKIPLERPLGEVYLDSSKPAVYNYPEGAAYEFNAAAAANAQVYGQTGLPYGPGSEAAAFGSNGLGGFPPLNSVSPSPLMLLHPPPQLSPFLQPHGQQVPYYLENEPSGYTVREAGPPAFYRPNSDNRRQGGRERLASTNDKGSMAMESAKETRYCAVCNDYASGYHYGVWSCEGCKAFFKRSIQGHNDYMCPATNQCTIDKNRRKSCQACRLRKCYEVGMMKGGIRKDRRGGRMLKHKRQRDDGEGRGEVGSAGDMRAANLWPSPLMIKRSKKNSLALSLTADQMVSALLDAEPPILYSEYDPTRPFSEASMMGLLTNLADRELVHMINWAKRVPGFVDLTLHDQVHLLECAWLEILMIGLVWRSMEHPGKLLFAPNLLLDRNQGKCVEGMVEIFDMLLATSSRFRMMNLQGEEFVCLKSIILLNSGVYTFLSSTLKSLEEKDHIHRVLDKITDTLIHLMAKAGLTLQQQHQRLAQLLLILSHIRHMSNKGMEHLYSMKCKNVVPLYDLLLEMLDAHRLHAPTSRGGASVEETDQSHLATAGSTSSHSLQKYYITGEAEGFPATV
Vitamin D3 receptor (Homo sapiens), sequence (P11473 whole entry, looked up): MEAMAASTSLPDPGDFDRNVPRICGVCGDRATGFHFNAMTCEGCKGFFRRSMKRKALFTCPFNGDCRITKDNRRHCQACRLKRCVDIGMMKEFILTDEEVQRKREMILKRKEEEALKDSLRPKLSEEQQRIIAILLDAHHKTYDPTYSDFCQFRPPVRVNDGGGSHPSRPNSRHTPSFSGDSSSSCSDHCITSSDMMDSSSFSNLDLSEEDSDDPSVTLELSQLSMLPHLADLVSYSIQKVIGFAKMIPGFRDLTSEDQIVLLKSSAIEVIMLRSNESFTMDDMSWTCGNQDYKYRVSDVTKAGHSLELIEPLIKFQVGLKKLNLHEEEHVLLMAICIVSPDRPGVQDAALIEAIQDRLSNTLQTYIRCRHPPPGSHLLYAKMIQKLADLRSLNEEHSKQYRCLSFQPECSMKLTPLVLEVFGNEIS

For `Cc1ccc2cc3c(ccc4ccccc43)c3c2c1CC3`, the Potency entry in assay [1], in [4] and in assay [6] was “inactive” in each case. Besides, the activation in assay [2] was 2.18% (inactive); in [3], 4.51% (inactive). Moreover, the call in [5], in assay [7], in assay [9] and in [17] was inactive. Besides, the max response in assay [8] was 0.698%; in assay [10] it was 24.7%; in [11], -30.8% (inactive); in [14] it was -0.967% (inactive); in assay [15], -7.15% (inactive); in assay [16], -7.81% (inactive). In addition, the Potency in assay [12] is 2.17 µM (active); in assay [13] it was 8.91 µM (active).

For `CC(C)(O)[C@H]1O[C@@H]2CC[C@]3(C)[C@@]4(C)c5[nH]c6ccccc6c5C[C@@H]4CC[C@]3(O)C2=CC1=O`, the compound was classed as inactive in assay [18].

With `C(=C/c1ccccc1)/CN1CCN(CCOC(c2ccccc2)c2ccccc2)CC1`, the Potency entry in [19] was “inactive”.

With `O=C(O)c1ccccc1-c1c2cc(Br)c(=O)cc-2oc2[c]([Hg])c(O)c(Br)cc12`, the Potency result in assay [20] is “inactive”.
